Where “and” joins values, the source holds several entries; their conditions need not be identical. Identical values can stand only once. About 12,000 (3.5%) of roughly 340,000 compounds were called active. Inconclusive results (about 18%) are left out. Calls follow the shape of the dose curve; as a rule, active = well fitted inhibition curve with a large enough effect; inconclusive = small, poorly fitted or top-dose-only effect, or another doubt; inactive = no such curve, though single readings can be large or run the other way. The list comes from a sample in which actives are over-represented; it also holds similar structures and randomly drawn compounds. Where a structure was tested more than once in an assay, its records may differ in their call.
Test: qHTS Assay for Inhibitors of Hepatitis C Virus (HCV)
Settings: Huh7.5.1 HCVcc-Cre infection, luciferase reporter, 44 h; series mostly up to 41.8 µM; activity change, negative = inhibition: at the top concentration
Source text: Hepatitis C virus (HCV) infects about 200 million people in the world. Many infected people progress to chronic liver disease including cirrhosis with a risk of developing liver cancer. To date, there is no effective vaccine for hepatitis C. Current therapy based on interferon is only effective in about half of the patients and is associated with significant adverse effects. The fraction of people with HCV who can complete a successful treatment is estimated to be no more than 10 percent. Recent development of direct-acting antivirals against HCV, such as protease and polymerase inhibitors, is promising but still requires combination with peginterferon and ribavirin for maximal efficacy. In addition, these agents are associated with high rate of resistance and many have significant side effects. Due to the lack of a culture system for infectious HCV, the search for new HCV drugs has been greatly hampered. […] High-throughput screening (HTS) with an infectious HCV system would cover the complete spectrum of potentially druggable targets in all stages of HCV lifecycle, and would have more biological relevance than other cell-based assays. Moreover, targeting several key processes in the viral life cycle may not only increase antiviral efficacy; more importantly, it may also reduce the capacity of the virus to develop resistance to the compound. The goal of this project is to identify novel HCV inhibitors as new therapies for hepatitis C, using a highly sensitive and specific assay platform which is based on a HCV infectious cell culture system established in the laboratory and adapted for high-throughput HCV drug screen. NIH Chemical Genomics Center [NCGC] NIH Molecular Libraries Probe Centers Network [MLPCN] MLPCN Grant: MH095511 Assay Submitter (PI): Jake Liang, NIDDK
The assay will start with plating 1,000 cells/well in 3 µL volume and culture for 4 h. Then 23 nL of compounds from the library collection will be added to each well, followed by adding 2.5 µL of HCVcc-Cre virus (~ 0.5 moi) and further cultured for 44 h before the luciferase assay. A volume of 4.5 µL luciferase substrates will be added to each well and the plates will be incubated at room temperature for 15 min. and then read for 15 sec. for the luciferase activity
% is scaled to controls: 0 for no effect and ±100 for the full control effect.

| Compound | activity change, negative = inhibition | Potency |
| --- | --- | --- |
| O=C(NCCN1CCN(Cc2ccccc2)CC1)c1cc2c(=O)[nH]c3ccccc3c2s1 | – | 12.6 µM (active) |
| COc1ccc2c(C)cc3nnnn3c2c1 | -4.35% (inactive) | – |
| Cc1cc(C)c(S(=O)(=O)n2cc(C(C)C(N)C(=O)O)c3ccccc32)c(C)c1 (stereo not given) | 20.4% (inactive) | – |
| O=C(CC1Sc2ccccc2NC1=O)NNc1ccc(Cl)c(Cl)c1 (stereo not given) | -2.07% (inactive) | – |
| COc1ccc(NS(=O)(=O)c2ccc(C)c(C(=O)NCC(c3cccs3)N3CCOCC3)c2)cc1 (stereo not given) | 8.78% (inactive) | – |
| CC(C)(C)n1nnnc1C(c1ccc(F)cc1)N1CCN(Cc2ccc3c(c2)OCO3)CC1 (stereo not given) | -0.102% (inactive) | – |
| CC(C)c1cc(C(=O)N/N=C/C(Br)=C/c2ccccc2)n[nH]1 | – | 22.4 µM (active) |
| O=C(COC(=O)COc1ccccc1F)Nc1cccc(S(=O)(=O)N2CCCCC2)c1 | 2.99% (inactive) | – |
| O=C(Nc1ccccc1C(=O)N1CCOCC1)c1ccc(CSc2ccccc2)cc1 | -26% (inactive) | – |
| CC(OC(=O)CNC(=O)c1ccc(Cl)c([N+](=O)[O-])c1)C(=O)NCc1ccco1 (stereo not given) | -1.08% [at 8.37 µM] (inactive) | – |
| CN(C)CCNC(=O)Cc1ccc([N+](=O)[O-])cc1 | 5.72% (inactive) | – |
| O=C(COC(=O)c1cccs1)Nc1ccccc1Cl | 7.58% (inactive) | – |
| COc1ccc(CCC(=O)Nc2ccc(Cl)c(S(=O)(=O)N3CCOCC3)c2)cc1OC | – | 11.2 µM (active) |
| Cc1cc([N+](=O)[O-])ccc1NS(=O)(=O)c1ccccc1 | -10.6% (inactive) | – |
| O=C(OCC(=O)N1CCCC1)c1ccc(Cl)nc1 | 0.0144% (inactive) | – |
| CCOC(=O)CC1COCCN1C(=O)c1cc(COc2ccc(F)c(F)c2)on1 (stereo not given) | -11.4% (inactive) | – |
| CC1CCCCC1NC(=O)COc1ccc(C#N)cc1 (stereo not given) | 11.6% (inactive) | – |
| Cc1ccc(S(=O)(=O)N2CCOCC2)cc1NC(=O)COC(=O)c1cnccn1 | 0.865% (inactive) | – |
| CCCCN(CC)CCCNC(=O)CS(=O)(=O)Cc1nc(-c2cccc(OC)c2)oc1C | – | inactive and 20 µM (active) |
| CCC(=O)c1ccc(OCC(=O)N(CC)CC2COc3ccccc3O2)cc1 (stereo not given) | -3.1% (inactive) | – |
| O=C1CN(C(=O)COC(=O)/C=C/c2ccc(F)cc2)c2ccccc2N1 | 3.6% (inactive) | – |
| CCN(CC(=O)Nc1c(F)cccc1F)C(=O)CN1c2cccc3cccc(c23)S1(=O)=O | 15.1% (inactive) | – |
| O=C(COC(=O)c1n[nH]c2ccccc12)Nc1ccccc1Br | -0.82% (inactive) | – |

| Compound | activity change, negative = inhibition | Potency |
| --- | --- | --- |
| O=C(CNC(=O)c1cc(S(=O)(=O)N2CCOCC2)ccc1N1CCCC1)Nc1ccc(F)c(F)c1 | 5.03% (inactive) | – |
| O=c1[nH]c(CCl)nc2cc(-c3ccc(Cl)cc3)sc12 | – | 6.31 µM (active) |
| CCOC(=O)C1=C(C)NC(=O)NC1c1ccccc1 (stereo not given) | 6.14% (inactive) | – |
| COc1ccc(-n2nc(C(=O)NCC(=O)N3CCN(c4ccccc4OC)CC3)c3ccccc3c2=O)c(OC)c1 | -14% (inactive) | – |
| COc1ccc(CCNC(=O)C(=O)NCC2OCCN2S(=O)(=O)c2cccs2)cc1OC (stereo not given) | -16.4% (inactive) | – |
| COc1cc(C(=O)NCc2ccncc2)cc(Br)c1OCc1ccccc1 | – | 10 µM (active) |
| O=C(NNC(=O)c1ccc2ccccc2c1)c1ccc(Cl)cc1 | -4.02% (inactive) | – |
| CCCn1c2ccccc2c2cnn(CC(=O)NCCCN3CCCCC3CC)c(=O)c21 (stereo not given) | – | 11.2 µM (active) |
| CN(C)C(=O)c1coc2nc3ccccc3nc12 | -10.9% (inactive) | – |
| CN(CC(=O)NCc1ccc2c(c1)OCO2)CC(=O)Nc1ccc(F)c(F)c1F | 7.62% (inactive) | – |
| O=C(NCCc1ccccc1)c1cccc(NC(=O)c2ccccc2)c1 | -4.33% (inactive) | – |
| CC(OC(=O)CNC(=O)c1cccc(F)c1)C(=O)NC1CCCCC1C (stereo not given) | -18.8% (inactive) | – |
| Cc1cccc(N2CCN(Cc3nc(C4CC4)no3)CC2)n1 | 16.5% (inactive) | – |
| COc1cccc(NC(=O)c2ccc(S(=O)(=O)N(C)C)cc2)c1 | -9.93% (inactive) | – |
| Cc1nn2c(NCCN(C)C)c3c(nc2c1-c1ccccc1)CCC3 | – | 12.6 µM (active) |
| CC1CCCCC1NCC(=O)Nc1ccccc1C(=O)Nc1ccccc1 (stereo not given) | – | 0.891 µM (active) |
| COc1ccc(NC(=O)CN(C)C(=O)/C=C/c2cn(Cc3ccccc3)nc2-c2cccnc2)cc1 | 3.26% (inactive) | – |
| CN(C(=O)CSc1nnc(C2CC2)n1C)C1CCCc2ccccc21 (stereo not given) | 14.8% (inactive) | – |
| O=c1[nH]c(SCc2cccc(F)c2)nc2ccccc12 | -6.28% (inactive) | – |
| Cc1ccccc1OCC(=O)Nc1ccc(S(=O)(=O)N2CCOCC2)cc1 | -9.36% (inactive) | – |
| COc1ccc(C2C3=C(CCCC3=O)N(CC(=O)O)C3=C2C(=O)CCC3)cc1 | 13.3% (inactive) | – |
| O=C(COC(=O)Cc1ccc([N+](=O)[O-])cc1)NC1CCCCCC1 | 23.3% (inactive) | – |

— PubChem BioAssay AID651820 (National Center for Advancing Translational Sciences (NCATS), 2012)
